# Laboratory results published in PubChem BioAssay (EPA / NIEHS).
# Results filed as inconclusive are left out. The source made the active and inactive calls. The calls were made as follows, unless noted: active = hit-call score of the fitted dose curve at least 0.9, where 1 is the maximum; inactive = score below 0.9.
# Assays:
# [1] = target: human RAR-related Orphan Receptor gamma (RORg), RORC (gene 6097) (UniProt P51449); experiment: ATG_RORg_TRANS: Attagene TRANS-FACTORIAL HepG2 Assay for human RAR-related Orphan Receptor gamma (RORg) (AID 2283011; active = hit-call score of the fitted dose curve at least 0.9, where 1 is the maximum)
# In short: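 HepG2 cells transiently transfected with GAL4-UAS reporter units and chimeric RORg-Gal4 construct; after 24 h chemical exposure, reporter mRNA measured by RT-PCR with fluorescent capillary electrophoresis, gain of signal fitted against DMSO.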
# [2] = target: Retinoic acid receptor RXR-alpha (Homo sapiens) (UniProt P19793); experiment: ATG_RXRa_TRANS: Attagene TRANS-FACTORIAL HepG2 Assay for human Retinoid X Receptor alpha (RXRa) (AID 2283012; active = hit-call score of the fitted dose curve at least 0.9, where 1 is the maximum)
# In short: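 HepG2 cells transiently transfected with multiplexed GAL4-UAS reporter units and chimeric NR-GAL4 fusions, dosed 24 h. Reporter mRNA measured by RT-PCR, FAM labelling, HpaI digestion and capillary electrophoresis; gain-of-signal fitted relative to DMSO baseline.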
# [3] = target: human Retinoid X Receptor beta (RXRb), RXRB (gene 6257) (UniProt P28702); experiment: ATG_RXRb_TRANS: Attagene TRANS-FACTORIAL HepG2 Assay for human Retinoid X Receptor beta (RXRb) (AID 2283013; active = hit-call score of the fitted dose curve at least 0.9, where 1 is the maximum)
# In short: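 HepG2 cells transiently transfected with multiplexed reporter units driven by GAL4-UAS and exogenous chimeric NR-Gal4 proteins; treated 24 h. Reporter mRNA measured by RT-PCR, 6-FAM labelling and capillary electrophoresis; gain-of-signal fitted versus DMSO baseline.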
# [4] = read-out: E-selectin (Homo sapiens) (UniProt P16581); experiment: BSK_3C_Eselectin: BioMAP Diversity Plus: 3C Assay for Eselectin Biomarker Activity (AID 2283015); settings: primary human endothelial cells (HUVEC); actives raise or lower the signal;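 as to outcome: cell surface E-selectin protein quantified by ELISA 24 h after dosing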
# In short: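 Primary human umbilical vein endothelial cells (3C system), read 24 h after compound addition; E-selectin measured by ELISA. Bidirectional curve fitting against DMSO baseline; cytotoxicity by parallel SRB total-protein staining.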
# [5] = read-out: Monocyte Chemoattractant Protein-1 (MCP1), CCL2 (gene 6347); experiment: BSK_3C_MCP1: BioMAP Diversity Plus: 3C Assay for Monocyte Chemoattractant Protein-1 (MCP1) Biomarker Activity (AID 2283017); settings: primary human endothelial cells (HUVEC); actives raise or lower the signal
# In short: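 Human umbilical vein endothelial cells (3C system) exposed to chemicals for 24 h; MCP-1 quantified by ELISA against the DMSO baseline with bidirectional fitting, and parallel SRB staining used to assess cytotoxicity.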
# [6] = read-out: Monocyte Chemoattractant Protein-1 (MCP1), CCL2 (gene 6347); experiment: BSK_4H_MCP1: BioMAP Diversity Plus: 4H Assay for Monocyte Chemoattractant Protein-1 (MCP1) Biomarker Activity (AID 2283018); settings: primary human endothelial cells (HUVEC); actives raise or lower the signal
# In short: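 Human umbilical vein endothelial cells (4H system) dosed with chemical; MCP-1 measured by ELISA 24 h after dosing. Bidirectional curve fitting against DMSO negative control as baseline; parallel SRB total-protein staining tracks overt cytotoxicity.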
# [7] = read-out: Human Leukocyte Antigen - DR isotype (HLADR), HLA-DRA (gene 3122); experiment: BSK_3C_HLADR: BioMAP Diversity Plus: 3C Assay for Human Leukocyte Antigen - DR isotype (HLADR) Biomarker Activity (AID 2283019); settings: primary human endothelial cells (HUVEC); actives raise or lower the signal;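 as to outcome: ELISA of cell-surface HLA-DR on HUVEC 24 h after dosing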
# In short: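 HUVEC monoculture, HLA-DR measured by ELISA 24 h after chemical dosing. Fitted bidirectionally against DMSO baseline; parallel SRB staining assessed cytotoxicity, with 3C proliferation read by SRB at 48 h.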
# [8] = read-out: Interleukin-8 (IL8), CXCL8 (gene 3576); experiment: BSK_3C_IL8: BioMAP Diversity Plus: 3C Assay for Interleukin-8 (IL8) Biomarker Activity (AID 2283020); settings: primary human endothelial cells (HUVEC); actives raise or lower the signal
# In short: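 Primary human umbilical vein endothelial cells (3C system) were exposed to test chemical for 24 h, then IL-8 was quantified by ELISA. Responses were fitted bidirectionally against DMSO vehicle as baseline.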
# [9] = target: human Thyroid Receptor alpha (THRa1), THRA (gene 7067) (UniProt P10827); experiment: ATG_THRa1_TRANS: Attagene TRANS-FACTORIAL HepG2 Assay for human Thyroid Receptor alpha (THRa1) (AID 2283014; active = hit-call score of the fitted dose curve at least 0.9, where 1 is the maximum)
# In short: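 HepG2 cells transiently transfected with chimeric NR-Gal4 and GAL4-UAS reporter units, dosed 24 h. Reporter mRNA quantified by RT-PCR, fluorescent labeling, HpaI digestion and capillary electrophoresis; gain-of-signal fit versus DMSO.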
# [10] = read-out: Interleukin-1 alpha (IL1a), IL1A (gene 3552); experiment: BSK_BE3C_IL1a: BioMAP Diversity Plus: BE3C Assay for Interleukin-1 alpha (IL1a) Biomarker Activity (AID 2283016); settings: primary human bronchial epithelial cells; actives raise or lower the signal
# In short: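 Human primary bronchial epithelial cells (BE3C system) were dosed with compound and IL-1a measured by ELISA 24 h later. Activity was fitted bidirectionally against DMSO baseline; cytotoxicity was tracked in parallel cultures by SRB total-protein staining.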
# human Retinoid X Receptor beta (RXRb), RXRB (gene 6257), sequence (P28702 whole entry, looked up, the tested form may be a part): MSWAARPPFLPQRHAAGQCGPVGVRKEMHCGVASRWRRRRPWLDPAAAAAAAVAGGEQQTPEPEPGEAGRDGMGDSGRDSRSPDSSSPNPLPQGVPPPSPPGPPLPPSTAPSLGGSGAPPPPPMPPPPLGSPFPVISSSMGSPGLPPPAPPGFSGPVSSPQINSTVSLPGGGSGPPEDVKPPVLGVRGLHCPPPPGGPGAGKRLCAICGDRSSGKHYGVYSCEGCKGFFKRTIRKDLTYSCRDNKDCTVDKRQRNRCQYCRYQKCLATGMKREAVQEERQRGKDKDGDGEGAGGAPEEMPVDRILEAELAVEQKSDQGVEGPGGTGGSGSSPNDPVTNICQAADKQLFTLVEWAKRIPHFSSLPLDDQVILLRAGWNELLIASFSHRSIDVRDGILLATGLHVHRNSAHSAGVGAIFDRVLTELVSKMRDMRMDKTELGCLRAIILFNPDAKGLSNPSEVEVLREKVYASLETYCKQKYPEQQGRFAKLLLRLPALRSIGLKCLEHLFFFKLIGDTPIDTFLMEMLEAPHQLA
# Retinoic acid receptor RXR-alpha (Homo sapiens), sequence (P19793 whole entry, looked up, the tested form may be a part): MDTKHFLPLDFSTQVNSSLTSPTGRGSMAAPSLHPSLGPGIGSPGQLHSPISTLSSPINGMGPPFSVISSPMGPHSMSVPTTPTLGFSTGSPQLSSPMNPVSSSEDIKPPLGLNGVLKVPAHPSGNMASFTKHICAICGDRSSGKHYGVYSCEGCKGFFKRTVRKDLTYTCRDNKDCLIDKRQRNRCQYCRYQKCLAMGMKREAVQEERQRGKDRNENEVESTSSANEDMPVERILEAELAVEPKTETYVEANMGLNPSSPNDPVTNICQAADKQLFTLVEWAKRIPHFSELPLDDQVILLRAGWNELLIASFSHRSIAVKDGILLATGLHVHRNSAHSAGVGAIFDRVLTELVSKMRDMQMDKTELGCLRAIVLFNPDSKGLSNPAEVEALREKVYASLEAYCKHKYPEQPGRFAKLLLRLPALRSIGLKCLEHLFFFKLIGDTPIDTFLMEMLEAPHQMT
# E-selectin (Homo sapiens), sequence (P16581 whole entry, looked up): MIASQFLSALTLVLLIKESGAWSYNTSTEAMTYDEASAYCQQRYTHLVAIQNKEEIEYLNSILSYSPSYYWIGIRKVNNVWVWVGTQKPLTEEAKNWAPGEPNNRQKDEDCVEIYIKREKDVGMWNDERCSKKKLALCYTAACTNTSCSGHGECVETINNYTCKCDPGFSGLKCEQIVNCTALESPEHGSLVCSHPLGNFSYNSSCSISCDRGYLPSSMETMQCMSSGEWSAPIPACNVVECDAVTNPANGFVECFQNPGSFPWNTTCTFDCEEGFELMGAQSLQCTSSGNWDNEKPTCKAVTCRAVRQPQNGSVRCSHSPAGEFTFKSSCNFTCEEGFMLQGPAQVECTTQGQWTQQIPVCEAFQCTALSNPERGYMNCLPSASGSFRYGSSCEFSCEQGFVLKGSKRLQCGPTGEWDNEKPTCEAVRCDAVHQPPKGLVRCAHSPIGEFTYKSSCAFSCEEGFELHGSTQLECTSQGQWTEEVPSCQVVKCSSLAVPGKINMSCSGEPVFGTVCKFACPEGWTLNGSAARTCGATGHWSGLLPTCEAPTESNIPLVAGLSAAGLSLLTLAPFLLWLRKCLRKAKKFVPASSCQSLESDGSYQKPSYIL
# human Thyroid Receptor alpha (THRa1), THRA (gene 7067), sequence (P10827 whole entry, looked up, the tested form may be a part): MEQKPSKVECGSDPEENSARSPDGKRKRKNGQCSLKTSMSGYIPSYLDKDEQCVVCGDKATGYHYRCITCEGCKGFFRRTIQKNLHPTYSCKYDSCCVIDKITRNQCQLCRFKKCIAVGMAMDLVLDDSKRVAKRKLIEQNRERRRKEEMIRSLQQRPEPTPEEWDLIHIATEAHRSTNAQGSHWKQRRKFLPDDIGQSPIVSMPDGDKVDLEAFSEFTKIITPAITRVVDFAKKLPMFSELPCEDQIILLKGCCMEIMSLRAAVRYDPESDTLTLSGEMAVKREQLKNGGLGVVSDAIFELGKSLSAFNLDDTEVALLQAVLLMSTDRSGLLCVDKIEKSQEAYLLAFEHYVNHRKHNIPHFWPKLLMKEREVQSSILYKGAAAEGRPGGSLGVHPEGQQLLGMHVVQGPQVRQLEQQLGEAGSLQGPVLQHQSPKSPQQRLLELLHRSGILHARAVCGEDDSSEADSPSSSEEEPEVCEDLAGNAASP
# human RAR-related Orphan Receptor gamma (RORg), RORC (gene 6097), sequence (P51449 whole entry, looked up, the tested form may be a part): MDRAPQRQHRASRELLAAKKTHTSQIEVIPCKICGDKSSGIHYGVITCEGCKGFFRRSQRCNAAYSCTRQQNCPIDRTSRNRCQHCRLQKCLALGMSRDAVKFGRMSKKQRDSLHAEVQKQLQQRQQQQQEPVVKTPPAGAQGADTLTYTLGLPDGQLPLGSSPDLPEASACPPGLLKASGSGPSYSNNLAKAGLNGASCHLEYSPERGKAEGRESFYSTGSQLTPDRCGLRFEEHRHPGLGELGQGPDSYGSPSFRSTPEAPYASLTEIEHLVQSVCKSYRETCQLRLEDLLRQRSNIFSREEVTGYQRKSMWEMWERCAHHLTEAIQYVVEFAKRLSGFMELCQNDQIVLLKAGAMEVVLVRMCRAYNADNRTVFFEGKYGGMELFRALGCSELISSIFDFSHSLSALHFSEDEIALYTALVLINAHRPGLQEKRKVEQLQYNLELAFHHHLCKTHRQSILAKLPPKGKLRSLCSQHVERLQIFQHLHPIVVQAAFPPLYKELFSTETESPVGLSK
Compound,outcome [1],outcome [2],outcome [3],outcome [4],outcome [5],outcome [6],outcome [7],outcome [8],outcome [9],outcome [10],AC50 [5],AC50 [6],AC50 [7],AC50 [4],AC50 [8]
C=C(C)CN(CC)c1c([N+](=O)[O-])cc(C(F)(F)F)cc1[N+](=O)[O-],inactive,inactive,inactive,inactive,inactive,inactive,inactive,inactive,–,–,–,–,–,–,–
CCOP(=S)(OCC)Oc1nc(Cl)n(C(C)C)n1,inactive,–,inactive,inactive,inactive,inactive,inactive,inactive,inactive,inactive,–,–,–,–,–
Cc1nc(N(C)C)nc(OC(=O)N(C)C)c1C,inactive,inactive,–,inactive,inactive,inactive,inactive,inactive,inactive,–,–,–,–,–,–
CCOc1nc(F)cc2nc(S(=O)(=O)Nc3c(Cl)cccc3Cl)nn12,inactive,inactive,inactive,inactive,–,inactive,inactive,inactive,inactive,inactive,33.2 µM (active),–,–,–,–
CCC(C)n1c(=O)[nH]c(C)c(Br)c1=O (stereo unspecified),inactive,inactive,inactive,inactive,inactive,inactive,inactive,inactive,inactive,–,–,–,–,–,–
CC(C)N1C(=O)c2ccccc2NS1(=O)=O,inactive,inactive,inactive,inactive,inactive,inactive,inactive,inactive,–,–,–,–,–,–,–
Nc1c(Cl)c(Cl)nc(C(=O)O)c1Cl,inactive,inactive,inactive,inactive,inactive,inactive,inactive,inactive,inactive,–,–,–,–,–,–
CC1(C)C(C=C(Cl)Cl)C1C(=O)OC(C#N)c1cccc(Oc2ccccc2)c1 (stereo unspecified),inactive,inactive,inactive,inactive,inactive,–,inactive,inactive,–,–,–,9.17 µM (active),–,–,–
Cc1c(COC(=O)[C@@H]2[C@H](/C=C(\Cl)C(F)(F)F)C2(C)C)cccc1-c1ccccc1,inactive,inactive,inactive,inactive,inactive,inactive,–,inactive,inactive,–,–,–,5.44 µM (active),–,–
CC(C)N1C(=O)N(c2ccccc2)CSC1=NC(C)(C)C,inactive,inactive,–,–,–,–,–,–,inactive,–,31.3 µM (active),30.4 µM (active),31.8 µM (active),16 µM (active),25.4 µM (active)
CNC(=O)N(C)c1nnc(C(C)(C)C)s1,inactive,inactive,–,inactive,inactive,inactive,inactive,inactive,–,inactive,–,–,–,–,–
CC1(C)CON(Cc2ccccc2Cl)C1=O,inactive,inactive,–,inactive,inactive,inactive,inactive,inactive,inactive,–,–,–,–,–,–
CCSC(=O)N1CCCCCC1,inactive,inactive,inactive,inactive,inactive,inactive,inactive,inactive,–,–,–,–,–,–,–
CCOc1cc(C(C)(C)C)ccc1C1COC(c2c(F)cccc2F)=N1 (stereo unspecified),inactive,inactive,inactive,–,–,–,–,–,–,–,27.6 µM (active),18.5 µM (active),29.8 µM (active),18.9 µM (active),23.9 µM (active)
CNC(=O)Oc1cccc2ccccc12,inactive,inactive,inactive,inactive,inactive,inactive,inactive,inactive,inactive,–,–,–,–,–,–
CCNC(=O)NC(=O)C(C#N)=NOC,inactive,inactive,–,inactive,inactive,inactive,inactive,inactive,inactive,inactive,–,–,–,–,–
Clc1cccc(C(Cl)(Cl)Cl)n1,inactive,inactive,inactive,inactive,inactive,inactive,inactive,inactive,inactive,inactive,–,–,–,–,–
